Compound activity (PubChem BioAssay)
ssDAF12 agonist – S. stercoralis DAF-12 nuclear receptor activators, primary screen, cell-based, luminescence, HEK293, GRIP1 co-expression, lit1-tk-luc. Nuclear hormone receptor DAF-12 (Strongyloides stercoralis). HEK293 ssDAF-12/GRIP1 lit1-tk-luc reporter; % of 3 µM dafachronic acid response. activation, % at 6.8 µM. 370,000 tested, 1% active;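 active = activation above the mean over all tested compounds plus 3 SD, cut at about 0.9% in these data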;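 also: 0% = DMSO-only wells and 100% = 3 µM delta7-dafachronic acid wells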
SMARCA2 activ – SMARCA2 (BRM) function activators, primary screen, cell-based, luminescence, high throughput. MG213 cells, MMTV-luciferase reporter, dexamethasone, overnight. activation, % at 9.1 µM. 370,000 tested, 1% active; in the data active = activation above about 7.8%;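 also: 0% = vehicle wells and 100% = reference activator wells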
hgDAF-12 ag – H. glycines DAF-12 receptor agonists, primary screen, cell-based, luminescence, HEK293, GAL4 fusion, UAS-luciferase | Nuclear hormone receptor DAF-12 (Heterodera glycines), GAL4 fusion | 370,000 tested, 1.8% active | HEK293 GAL4-hgDAF12 UAS-luciferase reporter, agonist luminescence; normalized to butyrate control | AID 687014, 2013 | activation, % at 6.8 µM;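 active = activation above a cutoff set at the mean of all screened compounds plus 3 SD, cut at about 10% in these data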;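 also: 0% = DMSO wells and 100% = sodium butyrate wells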
hcDAF-12 act – H. contortus DAF-12 nuclear receptor activators, primary screen, cell-based, luminescence, HEK293, lit1-tk-luc reporter; AID 652067, 2013; HEK293 hcDAF-12 lit1-tk-luc reporter; 0% DMSO, 100% Δ7-dafachronic acid; activation, % at 6.8 µM; 370,000 tested, 1.4% active;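 active = activation above the mean of all tested compounds plus 3 SD, cut at about 5.5% in these data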;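 also: 100% = response to 3 µM Δ7-dafachronic acid high control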
DAX1 StAR inh – DAX1 (NR0B1) inhibitors on StAR promoter, primary screen, cell-based, luminescence, SF-1 (NR5A1), full-length DAX-1 | HEK293T StAR-luciferase reporter, SF-1/DAX-1 repression relief | inhibition, % at 6.8 µM | 370,000 tested, 1.1% active | AID 652010, 2013;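 active = inhibition above the mean over all tested compounds plus 3 SD, cut at about 3.6% in these data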;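 also: 0% = DAX-1 cells with DMSO and 100% = cells lacking DAX-1 with DMSO; higher inhibition means more luminescence from relief of DAX-1 repression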
* hit, by the source's call. Compounds with a hit are over-represented: about 4.2% of the library has one in this group of screens.

SMILES | ssDAF12 agonist | SMARCA2 activ | hgDAF-12 ag | hcDAF-12 act | DAX1 StAR inh
Cc1ccc(C(=O)CC(=O)c2cc(Cl)ccc2O)cc1 | 1.1* | 3 | 9 | 3 | 3
O=C(CSc1nc2ccccc2c(=O)n1NC(=O)c1ccccc1)c1ccc(Cl)cc1 | 0 | 3 | 12* | 3 | 3
CC(c1nc2ccccc2[nH]1)n1c(=O)c(-c2cccs2)nc2ccccc21 (stereo unspecified) | -1 | -8 | -1 | -1 | -2
O=S1(=O)c2ccc(N3CCCC3)cc2Oc2ccccc2CN1Cc1cn(Cc2ccc(Cl)cc2)nn1 | 0 | -3 | 1 | 0 | 0
O=C(Nc1c(-c2ccc(C(F)(F)F)cc2)nc2ncccn12)c1ccccc1 | -1 | -2 | 2 | 3 | -1
COC(=O)c1ccc2nc(C3CCCCC3)c(Cc3ccc(C)cc3)n2c1 | 1.0* | -2 | 5 | 3 | 1
C/C(=C\C(=O)O)C(=O)Nc1nccs1 | -1 | 6 | 0 | -1 | 0
CC(C)c1ccccc1-n1c(SCC(=O)N2CCc3ccccc3C2)nc2ccccc2c1=O | -2 | -4 | -8 | -2 | -1
O=C(NC1CCCC1)C1C(c2ccccc2)=Nc2ccccc2N1C(=O)c1cc(Cl)cc(Cl)c1 (stereo unspecified) | 0 | -3 | 0 | 0 | 1
CCc1nc2c(OCc3ccc(C(F)(F)F)cc3)cccn2c1N(C)C(=O)C1CC1 | -2 | 0 | -5 | -2 | -2
O=C(Nc1cccnc1)c1ccc(CSc2ccc(Cl)cc2)o1 | -2 | -5 | -4 | -2 | -2
Cc1cc(C)cc(C(=O)NC(=S)Nc2ccc3c(c2)OCCO3)c1 | -1 | 2 | 6 | 0 | 0
COc1ccc(CN(CCC#N)C(=S)NC(=O)c2ccccc2)cc1 | -1 | 0 | 2 | 0 | 0
COC(=O)c1cn(Cc2cccnc2)c(=O)c2ccccc12 | 0.9* | -5 | -1 | -2 | 0
O=C(COCc1ccccc1)NC1CCCCN(Cc2cccc(Cl)c2)C1=O (stereo unspecified) | -1 | -2 | -1 | -1 | 1
CC(=O)Nc1ccc(S(=O)(=O)NCC(=O)OCC(=O)N2CCc3ccccc32)cc1 | 0.9* | -3 | -1 | 5 | 1
CCn1cc(Br)c(C(=O)Nc2nccs2)n1 | 0 | 4 | 11* | 6.0* | 0
O=C(Nc1cccc2ccccc12)C(=O)C1C(=O)Nc2ccccc21 (stereo unspecified) | 0 | -3 | 2 | 6.1* | 0
C#CCOCCOCCOCCNc1nc(N2CCN(C(=O)Cn3cc(CCCN=C(N)N)nn3)CC2)nc(N2CCN(C(=O)[C@H](CCCCN)n3cc(CCCC)nn3)CC2)n1 | -1 | -2 | 12* | 0 | 0
Cc1cccc(C)c1NC(=O)CNC(=O)CCC(=O)N1CCOCC1 | -1 | -2 | 2 | 1 | 3.7*
CN(C)c1ccc(NC(=O)c2ccc3nsnc3c2)cc1 | 0 | 5 | 11* | 2 | 3
CN(CCO)c1ccc2c(c1)Oc1ccccc1CN(Cc1cn(Cc3ccc(F)cc3)nn1)S2(=O)=O | 0 | 6 | 0 | -2 | -1
Clc1ccc2nc(-c3ccccn3)c(Nc3ccc4c(c3)OCO4)n2c1 | -1 | 7 | 13* | -1 | 1
c1csc(-c2nc(CN3CCSCC3)cs2)c1 | 0 | 7 | 12* | 5 | 2
COCC(=O)Nc1ccccc1-c1ccccc1 | -1 | -1 | 11* | -2 | 1
CN1CCN(C(=O)CCc2nc3ccccc3c(=O)[nH]2)CC1 | 0 | -1 | 0 | 6.0* | 0
CCOc1ccc(NC(=S)c2ccc3ccccc3n2)cc1 | 1.0* | 0 | 2 | 4 | 0
O=C(NCCc1ccccc1)c1cccc(NC(=O)C2CCC2)c1 | 0 | 2 | 10 | 2 | 3
COc1ccc(C2=Nc3ccccc3NC(=O)C2N(C(=O)c2cnc(C)cn2)c2ccc(N3CCOCC3)cc2)cc1 (stereo unspecified) | -1 | -2 | 5 | 0 | 3.7*
O=C(N/N=C1\CCCCc2ccccc21)c1ccccn1 | 1 | 6 | 12* | 1 | 3
